Source: PubChem BioAssay (NCATS)
Results filed as inconclusive are left out. The source made the active and inactive calls. Unless noted, no rule for the calls is given here.

Tests used:
[1] = qHTS profiling of the MIPE4 collection as inhibitors of Plasmodium falciparum (3D7) proliferation (AID 743344);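 also: scaled between DMSO vehicle wells and 0.29 µM artemisinin as full inhibition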; details: P. falciparum 3D7 in erythrocytes, SYBR Green DNA fluorescence, 72 h; at 28.5 µM unless noted
Summary of the method: (§1)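 Erythrocytes infected with P. falciparum (0.3% parasitemia, 2.5% hematocrit) incubated with compounds 72 h at 37 C, 5% CO2. Lysis with saponin/Triton buffer containing SYBR Green I, overnight at room temperature in the dark; DNA fluorescence (485/535 nm) normalised to 0.29 uM artemisinin and DMSO.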

[2] = qHTS profiling of the MIPE4 collection as inhibitors of Plasmodium falciparum (DD2) proliferation (AID 743345); details: P. falciparum Dd2 in erythrocytes, SYBR Green DNA, 72 h; at 28.5 µM unless noted
Summary of the method: as §1

[3] = qHTS profiling of the MIPE4 collection as inhibitors of Plasmodium falciparum (DD2) proliferation (Rep 2) (AID 743346); details: P. falciparum Dd2 in erythrocytes, SYBR Green DNA, 72 h; at 28.5 µM unless noted
Summary of the method: as §1

[4] = qHTS profiling of the MIPE4 collection as inhibitors of Plasmodium falciparum (HB3) proliferation (AID 743347);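 also: plate controls were DMSO vehicle wells for no effect and artemisinin wells for full effect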; details: P. falciparum HB3 in erythrocytes, SYBR Green DNA, 72 h; at 28.5 µM unless noted
Summary of the method: as §1

[5] = High-throughput drug toxicity screening in the BPDCN cell line Gen2.2 (AID 1224824); details: Gen2.2 BPDCN cells; at 45.8 µM (top of the series) unless noted
Summary of the method: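 Readout is ATP luminescence from Gen2.2 cells after two days of drug exposure in serum-containing medium at 37 °C. Values express percent activity, with vehicle defining full signal and 9.2 uM bortezomib defining zero.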

[6] = High-throughput drug toxicity screening in the BPDCN cell line Cal-1 (AID 1224825); details: Cal-1 BPDCN cell viability, qHTS; at 45.8 µM (top of the series) unless noted
Summary of the method: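 Cal-1 cells, 500 per well in phenol-red-free RPMI with 10% FBS, exposed to compounds for 48 hours at 37C, 5% CO2. Viability read by CellTiter-Glo luminescence; percent activity normalized to DMSO (100%) and 9.2 uM bortezomib final (0%).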

[7] = qHTS assay for measurement of the activity of small molecule inhibitors on Zika virus induced Caspase-3 activity in human iPSC derived neural progenitor cells (hNPCs) (AID 1224857; active = well fitted curve in the direction sought with a large enough effect; an effect the other way counts as inactive or inconclusive; also: % of control where 0% means no effect; nearly all actives have a fitted effect of over 65% in size)
Summary of the method: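 hNPCs seeded 350 cells/well, cultured 16–20 h; compounds added 1 h before ZIKV (2 FFU/cell), 37 C 6 h. Caspase-Glo 3/7 luminescence after 30 min RT; % inhibition from induction scaled to uninfected (0%) and infected (100%) wells.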

[8] = qHTS assay for measurement of the activity of small molecule inhibitors on Zika virus induced Caspase-3 activity in human astrocytoma cells (AID 1224859; active = well fitted curve in the direction sought with a large enough effect; an effect the other way counts as inactive or inconclusive;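 also: plate controls were ZIKV-infected untreated cells for no effect and uninfected cells for full effect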)
Summary of the method: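 Luminescence read-out (Caspase-Glo 3/7, 30 min RT) of caspase activity in SNB-19 cells infected 6 h with ZIKV, 2 FFU/cell, after 1 h compound pretreatment; % inhibition from induction normalised to uninfected (0%) and infected (100%) wells.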

[9] = qHTS Screen of the MIPE 4.0 Collection Against Ewings Sarcoma (TC71) (AID 1259253; active = well fitted curve in the direction sought with a large enough effect; an effect the other way counts as inactive or inconclusive; also: nearly all actives have a fitted effect of over 40% in size; also: potency is read from the fitted curve at half-maximal effect)
Summary of the method: (§2)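 Viability screen: 48 h incubation at 37C, 95% humidity, 5% CO2 with serially titrated compound, followed by CellTiter-Glo readout.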

[10] = P-glycoprotein substrates identified in KB-3-1 adenocarcinoma cell line, qHTS therapeutic library screen (AID 1346986; active = well fitted curve in the direction sought with a large enough effect; an effect the other way counts as inactive or inconclusive; also: nearly all actives have a fitted effect of over 60% in size;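 also: potency is read from the fitted curve at half-maximal effect; potency is for cytotoxicity meaning loss of cell viability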)
Summary of the method: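 Compounds were tested in dose-response against KB-3-1 and KB-8-5-11 cells at 37 degree C for 72 h, and viability was measured by luminescence. AC50 values came from curve fitting with class-based activity calls.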

[11] = qHTS Screen of the MIPE 4.0 Collection Against Ewings Sarcoma (EW8) (AID 1259255; active = well fitted curve in the direction sought with a large enough effect; an effect the other way counts as inactive or inconclusive; also: nearly all actives have a fitted effect of over 35% in size; also: potency is read from the fitted curve at half-maximal effect;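 as to viability: 100% = DMSO-treated cells and 0% = medium-only wells without cells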)
Summary of the method: as §2

[12] = qHTS Screen of the MIPE 4.0 Collection Against Ewings Sarcoma (TC32) (AID 1259256; active = well fitted curve in the direction sought with a large enough effect; an effect the other way counts as inactive or inconclusive; also: nearly all actives have a fitted effect of over 45% in size; also: potency is read from the fitted curve at half-maximal effect)
Summary of the method: as §2

[13] = qHTS profiling for inhibitors of Plasmodium falciparum (HB3) proliferation (AID 743324; active = well fitted curve in the direction sought with a large enough effect; an effect the other way counts as inactive or inconclusive;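 also: 100% = DMSO vehicle wells and 0% = artemisinin-treated control wells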); details: Plasmodium falciparum HB3 blood-stage proliferation; at 28.7 µM (top of the series) unless noted
Summary of the method: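 P. falciparum HB3 grown in erythrocytes (0.3% parasitemia, 2.5% hematocrit final) with compound for 72 h at 37 C, 5% CO2. Parasite DNA detected by SYBR Green after saponin/triton lysis overnight; normalized to 0.29 uM artemisinin and DMSO.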

[14] = Identifying Small Molecule Inhibitors of Pancreatic Cancer Stem Cells (SN12C, Adherent) (AID 1259358; active = well fitted curve in the direction sought with a large enough effect; an effect the other way counts as inactive or inconclusive;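 also: cell survival measured after 48 h of compound exposure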; also: potency is read from the fitted curve at half-maximal effect)
Summary of the method: (§3)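 Monolayer and spheroid cultures are compared. Spheroids form over 14 days in stem cell medium on hydrogel-coated low-attachment plates, then are exposed to compound for 48 h before CellTiter-Glo luminescence.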

[15] = Identifying Small Molecule Inhibitors of Pancreatic Cancer Stem Cells (SN12C, Spheroid) (AID 1259360; active = well fitted curve in the direction sought with a large enough effect; an effect the other way counts as inactive or inconclusive; also: potency is read from the fitted curve at half-maximal effect;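 as to viability (% of control): 100% = DMSO-treated cells and 0% = wells without cells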); details: Potency: SN12C spheroid viability
Summary of the method: (§4)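 Pre-formed 14-day tumor spheroids or adherent cells dosed and incubated 48 h, 37C, 5% CO2. Viability assessed by CellTiter-Glo.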

[16] = Identifying Small Molecule Inhibitors of Pancreatic Cancer Stem Cells (A278, Adherent) (AID 1259361; active = well fitted curve in the direction sought with a large enough effect; an effect the other way counts as inactive or inconclusive;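 also: viability read after 48 h compound exposure; 100% = DMSO-treated cells and 0% = cell-free media-only wells; nearly all actives have a fitted effect of over 35% in size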)
Summary of the method: as §3

[17] = Identifying Small Molecule Inhibitors of Pancreatic Cancer Stem Cells (A2780, Spheroid) (AID 1259357; active = well fitted curve in the direction sought with a large enough effect; an effect the other way counts as inactive or inconclusive;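 also: compound exposure lasted 48 h before the ATP luminescence read; 100% = DMSO treated cells and 0% = wells without cells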); details: Potency: A2780 spheroid viability
Summary of the method: as §4

Structure (SMILES)	parasite growth, % of DMSO control [1] [%]	parasite growth remaining, % of DMSO control (lower = more inhibition) [2] [%]	parasite growth, % of control (lower = inhibition) [3] [%]	growth, % of control [4] [%]	cell viability, % of control (lower = more cytotoxic) [5] [%]	viability (% of control) [6] [%]	Potency [7]	Potency [8]	Potency [9]	Potency [10]	Potency [11]	Potency [12]	remaining proliferation (% of control), lower = more inhibition [13] [%]	Potency [14]	Potency [15]	IC50 (viability decrease) [16]	Potency [17]
OC[C@H]1O[C@@H](Oc2ccc(O)cc2)[C@H](O)[C@@H](O)[C@H]1O	82.1	94.8	127	93.4	146	83.5	inactive	inactive	18.7 µM (active)	inactive	–	–	–	–	–	–	–
CCCCCCOC(=O)N=C(N)c1ccc(NCc2nc3cc(C(=O)N(CCC(=O)OCC)c4ccccn4)ccc3n2C)cc1	9.57	28.2	16	–	274	17.1	inactive	inactive	–	–	8.33 µM (active)	7.43 µM (active)	–	–	–	–	–
NC[C@H]1O[C@H](O[C@@H]2[C@@H](O)[C@@H](O[C@H]3O[C@H](CO)[C@@H](O)[C@H](N)[C@@H]3O)[C@H](N)C[C@@H]2N)[C@H](O)[C@@H](O)[C@H]1O	96.1	100	80.6	–	161	98.4	inactive	inactive	–	–	inactive	–	–	–	–	–	–
CCC(=C(CC)c1ccc(O)cc1)c1ccc(O)cc1	57.2	96.4	84.8	–	111	25.3	inactive	inactive	26.4 µM (active)	–	26.4 µM (active)	–	–	–	–	–	–
COC(=O)Nc1ccc(-c2nc(N3CCOCC3)c3cnn(C4CCN(C(=O)OC)CC4)c3n2)cc1	11.1	14.3	27.4	7.52	8.32	4.85	inactive	inactive	–	1.64 µM (active)	0.148 µM (active)	–	0.698	0.264 µM (active)	1.05 µM (active)	–	–
CC(C)CNc1ccnc(NCc2csc(-c3ccccc3)n2)n1	7.23	31.7	25	10.6	74.3	5.31	inactive	inactive	–	–	18.7 µM (active)	14.8 µM (active)	-0.95	–	–	–	–
O=C(O)CCC=CCC[C@@H]1[C@H](N2CCCCC2)[C@@H](O)C[C@@H]1OCc1ccc(-c2ccccc2)cc1	67.9	92.8	–	63	169	63	inactive	inactive	inactive	inactive	–	inactive	–	–	–	–	–
CCOc1ccccc1N=Nc1c(C)[nH]n(-c2nc(-c3ccccc3)cs2)c1=O	92.5	102	82.1	87.1	97.4	63.6	inactive	inactive	20.9 µM (active)	–	–	11.8 µM (active)	–	–	–	–	–
CCC=CC[C@H]1C(=O)CC[C@@H]1CC(=O)OC	62.5	109	86.4	–	137	107	inactive	inactive	16.6 µM (active)	inactive	inactive	–	113	inactive	inactive	inactive	–
CN(C)c1ccccc1CN1CCCN(Cc2ccccc2N(C)C)C1c1ccncc1	17.2	9.84	11.1	12.9	13.5	29.7	inactive	inactive	–	inactive	18.7 µM (active)	–	–	–	–	–	–
CNC(=O)c1cc(COc2nnc(Nc3ccc(Cl)cc3)c3ccoc23)ccn1	40.5	79.6	52.9	48.2	159	92.9	inactive	inactive	inactive	inactive	inactive	–	28.7	inactive	–	–	inactive
Cc1cc2c(cc1C1(c3ccc(C(=O)O)cn3)CC1)C(C)(C)CCC2(C)C	58.3	95.5	77.6	78.5	529	121	inactive	inactive	inactive	inactive	–	inactive	94.8	inactive	–	–	inactive
COC(=O)[C@H](c1ccccc1Cl)N1CCc2sccc2C1	43.8	79	22.1	24.3	95.6	91.3	inactive	inactive	–	inactive	inactive	–	–	–	–	–	–
OC[C@H]1O[C@@H](O[C@H]2[C@@H](O)[C@@](O)(CO)O[C@@H]2CO)[C@H](O)[C@@H](O)[C@@H]1O	87.6	72.5	79.8	88	137	96.1	inactive	inactive	inactive	–	inactive	–	–	–	–	–	–
CO[C@H]1O[C@@H]2O[C@@]3(C)CC[C@@H]4[C@@H](C)CC[C@@H]([C@H]1C)[C@@]24OO3	20.7	7.38	–	46	62.1	31.3	inactive	inactive	4.69 µM (active)	inactive	5.9 µM (active)	–	–	–	–	–	–
CN(C)CC[C@H](CSc1ccccc1)Nc1ccc(S(=O)(=O)NC(=O)c2ccc(N3CCN(Cc4ccccc4-c4ccc(Cl)cc4)CC3)cc2)cc1[N+](=O)[O-]	34	61.7	31.1	4.32	8.88	4.81	inactive	inactive	–	–	16.6 µM (active)	4.18 µM (active)	41.4	–	–	–	–
N=C1SC(=Cc2ccc(-c3ccc4c(c3)C(=O)NC4=O)o2)C(=O)N1c1ccc(Br)cc1	9.09	21.3	30.9	9.17	13.7	35.6	inactive	inactive	–	inactive	inactive	18.7 µM (active)	–	–	–	–	–
